These results are taken from the supplement of paper PMC10127200.

Where a name gives a salt, the structure may show the parent alone.

Common to all, as to experiment: Euclidean distance of Cell Painting phenotypic profile (signed KS, 77 features) to DMSO centroid (dimensionless distance); 5 or 10 uM (library dependent); higher = stronger phenotypic change vs DMSO (phenoactivity)
Conditions in all cases: 48 h

One assay concerns 786-O. An outline of the steps: (§1)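 Five cancer lines and a healthy fibroblast line received library compounds at 10 or 5 uM (library-dependent, 0.1% DMSO final) for 48 h. Stained cells were imaged confocally at 20X (9 fields/well). Harmony extracted 77 features, each scored as a signed Kolmogorov-Smirnov statistic against same-plate vehicle wells. Profiles were plate-position corrected, correlation-weighted and replicate-averaged at the top dose. Phenoactivity is the Euclidean distance from each profile to the median vehicle profile.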

A further assay has as its system A549. An outline of the steps:
as §1

A further assay deals with DU145. An outline of the steps: as §1
For a further assay, the system named is FB. An outline of the steps:
as §1

The test system of another assay is HEPG2. An outline of the steps:
as §1

A further assay concerns OVCAR4. An outline of the steps:
as §1

In the case of `COc1ccc(Cc2cnc(N)nc2N)cc1OC` [Diaveridine], the Euclidean distance in the assay with 786-O was 0.784; with A549, 1.57; in the assay with DU145 it was 1.59; with FB, 1.23; with HEPG2 it was 0.387; in the assay with OVCAR4, 1.42.

Consider `COC(=O)Nc1nc2cc([S+]([O-])c3ccccc3)ccc2[nH]1` (stereo not drawn) [Oxfendazole], for which the Euclidean distance in the assay with 786-O worked out at 1.09; in the assay with A549, 0.692; in the assay on DU145 it was 1.08; in the assay on FB, 0.801; in the assay with HEPG2, 1.42; with OVCAR4, 1.12.

On to `CC[C@]12CCCN3CCc4c(n(c5ccccc45)[C@@](O)(C(=O)OC)C1)[C@@H]32` [Vincamine], for which the Euclidean distance in the assay with 786-O was 1.3; in the assay on A549 it was 1.33; with DU145, 0.578; with FB, 0.795; in the assay with HEPG2, 0.91; with OVCAR4, 1.18.

As for `COC(=O)C1=C(C)NC(C)=C(C(=O)OC2CCCN(Cc3ccccc3)C2)C1c1cccc([N+](=O)[O-])c1` (stereo not drawn) [Benidipine HCl], the Euclidean distance with 786-O stood at 1.39; in the assay on A549, 0.86; with DU145, 0.823; in the assay with FB it was 0.926; in the assay with HEPG2, 0.713; in the assay with OVCAR4, 1.45.

Regarding `CO/N=C(\C(=O)N[C@@H]1C(=O)N2C(C(=O)O)=CCS[C@H]12)c1csc(N)n1` [Ceftizoxime sodium], the Euclidean distance with 786-O amounted to 0.557; with A549 it was 0.807; in the assay with DU145, 1.33; with FB, 1.07; in the assay with HEPG2, 0.578; in the assay on OVCAR4 it was 0.958.

On to `O=[N+]([O-])c1cncn1CCN1CCOCC1` [Nimorazole], for which the Euclidean distance in the assay on 786-O is 0.827; in the assay with A549 it was 0.551; in the assay on DU145 it was 1.21; with FB it was 0.76; in the assay with HEPG2, 1.18; in the assay with OVCAR4, 0.937.

On to `Nc1cccc2c1CN(C1CCC(=O)NC1=O)C2=O` (stereo not drawn) [Lenalidomide (CC-5013)], for which the Euclidean distance in the assay on 786-O is 1.74; in the assay on A549, 1.2; with DU145, 0.79; in the assay on FB it was 1.03; in the assay with HEPG2 it was 0.639; in the assay on OVCAR4, 1.15.

For the compound `CCC(=O)O[C@@H](O[P@](=O)(CCCCc1ccccc1)CC(=O)N1C[C@H](C2CCCCC2)C[C@H]1C(=O)O)C(C)C` [Fosinopril Sodium], the Euclidean distance stood at 1.19 in the assay on 786-O; 0.719 with A549; 1.62 in the assay with DU145; 0.746 in the assay on FB; 0.444 with HEPG2; 1.23 in the assay on OVCAR4.

In the case of `CC(=O)Nc1nnc(S(N)(=O)=O)s1` [Acetazolamide], the Euclidean distance in the assay with 786-O was determined as 1.03; with A549 it was 0.669; in the assay on DU145, 0.642; in the assay with FB it was 0.704; in the assay with HEPG2 it was 0.604; in the assay with OVCAR4, 1.08.

Regarding `COC(=O)C1=C(C)NC(C)=C(C(=O)OCCN(C)Cc2ccccc2)C1c1cccc([N+](=O)[O-])c1` (stereo not drawn) [Nicardipine HCl], the Euclidean distance was 1.27 with 786-O; 1.28 in the assay with A549; 0.897 in the assay on DU145; 0.903 in the assay on FB; 1.24 in the assay with HEPG2; 1.31 with OVCAR4.

In the case of `Cc1cnc(Nc2ccc(OCCN3CCCC3)cc2)nc1Nc1cccc(S(=O)(=O)NC(C)(C)C)c1`, the Euclidean distance turned out to be 4.21 with 786-O; 4.4 in the assay with A549; 2.95 in the assay with DU145; 4.43 with FB; 2.96 with HEPG2; 3.56 with OVCAR4.

Turning to `Nc1ncnc2c1ncn2C1OC(COP(=O)(O)O)C(O)C1O` (stereo not drawn) [Adenosine 5'-monophosphate monohydrate], the Euclidean distance in the assay with 786-O came to 0.685; with A549, 0.894; with DU145, 0.9; in the assay with FB, 0.831; with HEPG2 it was 0.601; with OVCAR4, 1.27.

Regarding `Cc1[nH]c(/C=C2\C(=O)Nc3ccc(S(=O)(=O)N(C)c4cccc(Cl)c4)cc32)c(C)c1C(=O)N1CCN(C)CC1`, the Euclidean distance was 2.57 in the assay on 786-O; 3.08 in the assay with A549; 2.03 in the assay with DU145; 2.51 in the assay on FB; 1.47 in the assay with HEPG2; 3.13 in the assay with OVCAR4.

Take `COc1ccc([C@]2(C#N)CC[C@@H](C(=O)O)CC2)cc1OC1CCCC1` [Cilomilast]: the Euclidean distance was 1.31 in the assay on 786-O; 0.842 in the assay on A549; 1.35 in the assay with DU145; 1.14 in the assay on FB; 1.3 in the assay on HEPG2; 1.53 in the assay with OVCAR4.

In the case of `C[C@@H](O)[C@@H]1NC(=O)[C@H](CCCCN)NC(=O)[C@@H](Cc2c[nH]c3ccccc23)NC(=O)[C@H](Cc2ccccc2)NC(=O)[C@@H](NC(=O)[C@H](N)Cc2ccccc2)CSSC[C@@H](C(=O)N[C@H](CO)[C@@H](C)O)NC1=O` [Octreotide Acetate], the Euclidean distance was determined as 1.6 in the assay with 786-O; 1.39 with A549; 1.08 in the assay with DU145; 0.734 in the assay with FB; 0.782 in the assay on HEPG2; 1.45 in the assay on OVCAR4.

As for `CC(/C=C/C(=O)NO)=C\[C@@H](C)C(=O)c1ccc(N(C)C)cc1` [Trichostatin A], the Euclidean distance with 786-O turned out to be 3.62; with A549 it was 4.26; in the assay on DU145, 3.19; in the assay with FB, 4.05; with HEPG2 it was 3.58; in the assay on OVCAR4 it was 3.53.

For `Nc1cccc2c1C(=O)N(C1CCC(=O)NC1=O)C2=O` (stereo not drawn) [Pomalidomide], the Euclidean distance in the assay on 786-O came to 0.929; with A549, 0.804; in the assay on DU145 it was 0.704; with FB, 1.06; with HEPG2 it was 0.312; in the assay on OVCAR4 it was 0.886.

For the compound `C[C@H]1O[C@@H](O[C@H]2CC[C@@]3(C)[C@@H](CC[C@]4(C)[C@@H]3C=C[C@]35OC[C@@]6(CCC(C)(C)C[C@H]63)[C@@H](O)C[C@]54C)[C@]2(C)CO)[C@H](O)[C@@H](O[C@@H]2O[C@H](CO)[C@@H](O)[C@H](O)[C@H]2O)[C@H]1O` [Saikosaponin A], the Euclidean distance in the assay with 786-O was 1.06; with A549 it was 2.42; in the assay with DU145, 2.17; in the assay with FB, 1.52; in the assay on HEPG2 it was 0.854; in the assay with OVCAR4, 2.14.

`COc1cc(OC)cc(N(CCNC(C)C)c2ccc3ncc(-c4cnn(C)c4)nc3c2)c1`: the Euclidean distance with 786-O stood at 3.65; with A549 it was 3.46; with DU145 it was 2.34; in the assay with FB, 4.29; in the assay with HEPG2 it was 3.36; in the assay on OVCAR4 it was 3.1.

For `Cc1cnc(CNC(=O)c2c(=O)c3ccc(N4CCCN(C)CC4)nc3n3c2sc2ccccc23)cn1`, the Euclidean distance in the assay on 786-O turned out to be 2.93; in the assay on A549, 3.26; in the assay with DU145 it was 2.7; with FB, 3.86; with HEPG2, 2.18; with OVCAR4, 3.31.

For the compound `O=C(O)CCNC(=O)c1ccc(/N=N/c2ccc(O)c(C(=O)O)c2)cc1` [Balsalazide disodium], the Euclidean distance in the assay with 786-O stood at 0.73; with A549, 0.808; in the assay with DU145 it was 0.796; in the assay with FB, 0.76; in the assay with HEPG2, 0.576; with OVCAR4 it was 0.971.

For `CN1C(=O)[C@@H](NC(=O)c2n[nH]c(Cc3ccccc3)n2)COc2ccccc21`, the Euclidean distance in the assay with 786-O was 0.778; in the assay on A549, 1.15; in the assay with DU145, 1.8; with FB, 1.02; in the assay with HEPG2 it was 0.727; in the assay with OVCAR4 it was 1.12.

With `Cc1ccccc1OCC(O)CO` (stereo not drawn) [Mephenesin], the Euclidean distance with 786-O came to 0.824; with A549, 0.804; in the assay with DU145, 0.895; in the assay on FB it was 1.13; in the assay with HEPG2, 0.549; in the assay on OVCAR4 it was 1.86.
